Test results as given in ChEMBL document CHEMBL4513216, “Probing the Open Global Health Chemical Diversity Library for Multistage-Active Starting Points for Next-Generation Antimalarials” (ACS Infect Dis, 2020).
Out of some 65,000 compounds screened, about 2,100 (3.2%) showed an effect of 50% or more. The median lay at about -52%. For the sample, strong results were picked, then their nearest neighbours and some compounds at random.

test system: Plasmodium falciparum; experiment: Screen against P. falciparum Asexual Blood Stage (ABS), at 5uM; type: functional, Dd2; details: tested at 5 uM

Compound	INHIBITION [%]
CC1CN(CC2CCCC2)CCN1c1ccc2nncn2n1 (stereo not given)	70.4
Cc1ccc(-c2ccc(C3CNCCO3)nc2)cc1 (stereo not given)	83.5
O=C1CCC2(CCCN(C(=O)c3ccco3)CC2)N1 (stereo not given)	40.8
Cc1ccc2c(c1)C1(CCNCC1)CC2NCCO (stereo not given)	-23.2
Cc1n[nH]c(C)c1CNC(=O)c1cn(CCC2CCCCN2)nn1 (stereo not given)	-24.9
CC(=O)N1CC[C@H]2N(C)CC[C@@]2(C(=O)Nc2cccnc2)CC1	-36
Cc1cc(C2CCC2)nc(NCCC23CCCN2CCC3)n1	12.6
COCC(=O)NC[C@H]1C[C@@H]2CCN1C[C@@H]2CN1CCc2ccccc2C1	-27.5
CCC(O)CN1CCN(C(=O)Cc2nc(-c3ccco3)oc2C)CC1 (stereo not given)	-62.9
Cc1cc(S(=O)(=O)N2C[C@H](C3CC3)[C@@H](N)C2)c(C)s1	86.1
Brc1cccc(C2(CNCc3cc[nH]c3)CCOCC2)c1	83.1
Cc1cccnc1CN1CCC2(CC(Nc3ccncn3)C2)C1 (stereo not given)	-21.6
CO[C@H]1CCN(c2ncc(F)cn2)[C@@H]2CN(Cc3ccco3)C[C@H]12	63.7
O=S(=O)(NCC(c1ccsc1)N1CCCCCC1)c1cccs1 (stereo not given)	85.5
c1cc(CO[C@@H]2CN(Cc3ccoc3)[C@@H]3CCCO[C@@H]32)ccn1	-102
CC(C)CN1CCC2(CC(C(=O)NCc3cccnc3)=NO2)C1 (stereo not given)	-53.1
COc1ccc(N2CCCC3(C2)CN(c2nncs2)CCO3)cc1 (stereo not given)	88
CC(C)CNC(=O)N1CCOC2(CCNCC2)C1	-53.6
COc1cccc(CN2CCN3C(=O)NC[C@H]3C2)n1	-90.1
O=C(c1cn(Cc2ccccc2)c2ncccc12)N1CCOCC1	-68.2
Cc1nn(C)cc1C1=NS(=O)(=O)N(C)C(C(=O)Nc2ccc(Cl)cc2)=C1	83.4
Cc1n[nH]c2c1C(c1ccsc1)SCC(=O)N2 (stereo not given)	-110
CC(c1cccc(O)c1)N(C)S(=O)(=O)c1cccnc1 (stereo not given)	71.4
O=C(Cc1ccncc1)N1C[C@@H]2CC[C@H]1CN(Cc1cccnc1)C2	10.9
COc1ccc(CCN)cc1-c1ccc(C(N)=O)cc1	10.7

Compound	INHIBITION [%]
CC(=O)N1CC2(CCNCC2)c2cc(Cl)ccc21	3.4
Cc1cccc(CN2C(=O)CCC23CCNCC3)n1	-102
CCOC(=O)N1CCC2(CCNC2)C1 (stereo not given)	-85.4
O=C1CC2(CCN(Cc3ccoc3)C2)CN1c1cncnc1 (stereo not given)	-51.3
O=C(Cc1cccc(F)c1)N1CCN2C[C@H](Oc3cncnc3)C[C@H]2C1	-93.1
Oc1cccc2ccc(CN3CCC4(CCNCC4)C3)nc12	89.9
O=C1CC[C@H]2[C@@H](CCN2Cc2ccco2)N1	-46.7
Cc1ccccc1C1(C(=O)NCCN2CCC(C)CC2)CCOCC1	85.3
Cc1nn(C)c(C)c1CCn1cncc1-c1ccc2c(c1)CC(C)N2C (stereo not given)	82.6
COc1ccc(F)c(CN2CCCC(O)(CNC3CCCCC3)C2=O)c1 (stereo not given)	70.3
OCC1CCCCN1c1ccc(-c2nc(-c3ccccc3F)no2)cn1 (stereo not given)	75.5
CC(=O)N1CCC2(CN(CC3CCCC3)C2)C1	-99.3
O=C1Nc2ccccc2C12CCN(Cc1ccccn1)CC2	-45.4
COCCN1CCC2(COCc3c(C)nc(N(C)C)nc32)C1 (stereo not given)	-49.6
COCCN1CCN(c2ccc(C)nn2)Cc2ccc(C)nc21	-54.8
COc1nc(C)ccc1CNc1cc(N2CCCC2CO)ncn1 (stereo not given)	-50.3
NCC1Cc2cc(Oc3cc(F)c(CN4CCCC4)c(F)c3)ccc2O1 (stereo not given)	77.8
CN(CCCOc1ccccc1)C(=O)c1csc(-c2nnc[nH]2)n1	77.1
Cc1nc(CC(=O)N(CCN2CCOCC2)Cc2ccco2)c(C)s1	-135
O=C(NC1CC1)C1CCN(c2cccc(C(F)(F)F)n2)CC1	79.4
c1ccc(CO[C@@H]2C[C@H]3CN(c4ncccn4)CCN3C2)nc1	-38.6
O=C(CN1CCCC(c2ccn[nH]2)C1)Nc1nncs1 (stereo not given)	89.1
CN1CCC2(CCN(C(=O)c3cccnc3)C2)C1 (stereo not given)	-11.5
O=C(COc1ccc(Cl)cc1Cl)N1CCCSCC1CN1CCOCC1 (stereo not given)	-30
Cc1nc[nH]c1CN(Cc1ccccc1)Cc1nccs1	75.7

Compound	INHIBITION [%]
CC(C)N1CCC2(CC1)C(=O)N(c1cccnc1)c1ccc(F)cc12	65.4
COc1ccc(-n2cccn2)c(CN2CCOCC(CN(C)C)C2)c1 (stereo not given)	78.4
CCOC(C)c1noc(CN(C)C(=O)C2C(C)(C)C2(C)C)n1 (stereo not given)	-124
O=C(c1ccoc1)N1CCO[C@@H]2CNC[C@@H]21	-14.6
Cc1noc(C)c1CN1CC[C@H]2OCC[C@@]2(C(=O)N2CCCC2)C1	-28.8
COCCNC1(c2ccc(Cl)cc2)CCOCC1	65.6
CCc1[nH]c(C2(N)CCCCC2)nc(=O)c1C	-30.6
CN1CCC(c2cncc(Cl)n2)CC1	-28.5
Cc1ccccc1N1CCCN(CC2(O)CCCNC2)CC1 (stereo not given)	87.7
OCCN1CC2(CCN(c3ccccc3)C2)C1	62.8
Nc1cc(-c2cccc3c2CCNC3)ncn1	-47.8
COc1cccc(Nc2nc(N3CCCC3)nc3c2CNCC3)c1	85.7
O=C1N(c2ccsc2)CCC12CCCN(Cc1cccnc1)C2 (stereo not given)	-28.4
O=C([C@H]1C[C@H]2OCC[C@H]2N(Cc2cccnc2)C1)N1CCCCO1	-141
CC(C)CN1CCC2(CC1)CN(C(=O)C(C)C)C2	-69.1
c1cncc(COC[C@@H]2CCC[C@@]23CNCCO3)c1	23.4
CNC(=O)CN1CCOCC12CCN(Cc1ccncc1)CC2	-20.5
O=C1NC2(CCNCC2)CC1c1cccnc1 (stereo not given)	-11.2
NCC1[C@H]2CN(Cc3ccccc3F)C[C@@H]12 (stereo not given in full)	68.2
N#Cc1cccc(CN2CCn3cc(Cn4cccn4)nc3C2)c1	78.6
O=C1CO[C@@H]2CN(CC3CCOCC3)C[C@H]2N1Cc1ccncc1	-115
O=C(c1cnn2c1OCCC2)N1CCC2(CC1)OCCO2	-54.5
Cc1sc2nc(CCN)nc(N3CCC(N4CCCC4)CC3)c2c1C	84.3
Cn1cccc1C(CNC(=O)COc1ccc(Cl)cc1Cl)N1CCCC1 (stereo not given)	74.3
NCC1(c2cccc(C(F)(F)F)c2)CC1	-97.7

Compound	INHIBITION [%]
c1cc(COC[C@]23COC[C@H]2CN(Cc2ccsc2)C3)ccn1	41.6
Cc1cccnc1CN1CC[C@H](Oc2cccc(F)c2)[C@@](C)(O)C1	75
COc1ccc(F)cc1CN1CCC(O)(CN2CCCCC2)C1 (stereo not given)	70.9
Cc1ccc(CC(=O)N2CCN(CC(O)c3ccccc3)CC2)cn1 (stereo not given)	-130
CCOc1ncccc1C(=O)N1CCN(C)C2(CCN(C)CC2)C1	10.3
CCOCCCn1c(NC(=O)c2cc(C)on2)nc2ccccc21	71.5
Cc1n[nH]c2c1C(c1ccc(O)c(Cl)c1)SCC(=O)N2 (stereo not given)	-65.6
CNS(=O)(=O)CC(=O)NC(C)Cc1ccc(Br)cc1 (stereo not given)	-89.6
O=C1NC2(CCNCC2)CC1c1ccncc1 (stereo not given)	-134
O=C(c1nn(-c2ccccc2F)cc1O)N1CCC2(CC1)OCCO2	-12.3
O=C(COc1cccc(F)c1)N1C[C@@H](O)[C@H](N2CCCC2)C1	-133
CO[C@@H]1CCN(Cc2cccs2)[C@@H]2CN(Cc3ccncc3)C[C@@H]21	53.8
c1ccc(-c2cc(CN3C[C@H]4CC[C@@H](C3)N(CC3CCC3)C4)on2)cc1	88.4
CN1CCN(S(=O)(=O)c2ccccc2)Cc2cccnc21	-41.3
CC(C)NC(=O)[C@H]1C[C@@H]2[C@@H](C1)OCCN2Cc1ccncc1	-82
N#CC1(c2ccccc2)CCN(C(=O)C2CCCN(CC(N)=O)C2)CC1 (stereo not given)	-116
O=C(NCc1ccccn1)[C@]12COC[C@H]1CN(C1CCC1)C2	-26.3
CCN1CCN(CC(O)c2cc(Cl)ccc2Cl)CC1 (stereo not given)	77
O=C(NCc1ccccn1)[C@H]1COC[C@H]2CN(CC3CC3)C[C@H]21	-35.7
O=C(Nc1nccs1)C1CCCN1Cc1ccccn1 (stereo not given)	93.7
CCN1CCN(Cc2nc(CC(C)C)no2)CC1	34.7
CN1CCCC(CNS(=O)(=O)N2CCc3ccccc3C2)C1 (stereo not given)	77.4
O=C(CC1CCCC1)N1C[C@@H]2C[C@@H]1CN2	-57.9
Cc1ccc(CN2C[C@@H]3CCN(Cc4cccnc4)C(=O)[C@H]3C2)s1	-93.5
Cc1ccc(CN2CCC3(CCN(Cc4ccncc4)CC3)CC2)cc1	78.3
